The list is not random: actives were taken first. Their share in the collection is about 2.1%.
YB-1 expr inh: YB-1 expression inhibition | U2OS, qRT-PCR YB-1 vs CDIP delta delta Cp, 16 h; stronger effect = higher value; zero = DMSO, each unit about twofold | delta delta Cp (YB-1 minus CDIP) (no concentration beside the values) | 30,000 compounds, 0.37% hits | AID 434959;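 active = delta delta Cp rounded down to an integer at or above 3, about 3 SD of DMSO wells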;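 note: higher means less YB-1 transcript or more CDIP transcript relative to DMSO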
ROS inducer: raises reactive oxygen species in U2OS cancer cells; U2OS ROS induction, H2DCF-DA fluorescence; ROS induction (% of piperlongumine), % at 10 µM; 46,000 compounds, 2% hits; AID 624156; in the data active = ROS induction above about 79%, passing the limit was not always enough
PD-1 reversal: activators reversing PD-1 mediated T-cell inhibition; primary human CD4 T cells, PD-L1 beads, CellTiter-Glo 96 h; activation, % (no concentration beside the values); 29,000 tested, under 10 active; call rule not given here
Large screens that a line does not name were inactive.

O=C1NN=C(c2ccccc2)/C1=C1\OC(c2ccccc2)=CS1	ROS inducer 137.9
C=CCNC(=O)[C@H]1[C@@H]2C(=O)O[C@@H](c3ccccc3)[C@@H](c3ccccc3)N2[C@@H](c2ccccc2OCCO)[C@]12C(=O)N(C(=O)OCCOC)c1ccc(C#CCC(C(=O)OC)C(=O)OC)cc12	ROS inducer 178.5 (no result: PD-1 reversal)
C[C@@H]1CN([C@H](C)CO)C(=O)Cc2cc(NC(=O)Cc3cn(C)c4ccccc34)ccc2O[C@H]1CN(C)S(=O)(=O)c1ccc(F)cc1	none
COC(=O)c1ccc2nc[nH]c2c1	none (no result: YB-1 expr inh, PD-1 reversal)
C[C@H]1CN([C@@H](C)CO)C(=O)c2cc(NC(=O)Cc3cn(C)c4ccccc34)ccc2O[C@H]1CN(C)Cc1ccc(-c2ccccc2)cc1	none
CCC1(C)Cc2c(sc3nc(SC)nc(SCC(=O)Nc4cccc(Cl)c4)c23)CO1 (stereo not drawn)	none (no result: YB-1 expr inh)
C[C@H]1CN([C@@H](C)CO)C(=O)Cc2cc(NC(=O)Cc3ccccc3)ccc2O[C@H]1CN(C)Cc1ccc(Oc2ccccc2)cc1	none
O=C(CSc1nnc(-c2cccnc2)n1C1CCCCC1)Nc1ccc(Cl)cc1	none (no result: YB-1 expr inh)
O=C(CSc1nc2ccccc2c(=O)n1CCc1ccccc1)c1ccc(Cl)cc1	none (no result: YB-1 expr inh, PD-1 reversal)
CCOC(=O)c1c(C)[nH]c(/C(C)=N\O)c1C	none (no result: YB-1 expr inh, PD-1 reversal)
N#CC1=C(SCC(=O)Nc2ccc(F)cc2)NC(=O)C(C#N)C12CCCCC2 (stereo not drawn)	none (no result: YB-1 expr inh, PD-1 reversal)
C[C@@H]1CN([C@H](C)CO)C(=O)Cc2cc(NC(=O)Cc3ccccc3)ccc2O[C@@H]1CN(C)Cc1ccc(Oc2ccccc2)cc1	ROS inducer 94.6
Cc1c(C)c(C)c(CS(=O)(=O)CC(=O)Nc2ccc(F)c(Cl)c2)c(C)c1C	none (no result: YB-1 expr inh, PD-1 reversal)
O=C(CSc1nnnn1-c1ccccc1)Nc1ccc(Cl)cc1O	none (no result: YB-1 expr inh)
Cc1ccc(-c2nnc(N3CCOCC3)c3ccccc23)cc1S(=O)(=O)NC(C)(C)CO	none (no result: YB-1 expr inh, PD-1 reversal)
O=C(NCc1ccco1)c1ccc(Cn2c(=S)[nH]c3ccc(Br)cc3c2=O)cc1	ROS inducer 81.2 (no result: YB-1 expr inh, PD-1 reversal)
COc1ccc(CCNC(=O)CCn2c(SCC#N)nc3ccccc3c2=O)cc1OC	none (no result: YB-1 expr inh, PD-1 reversal)
C[C@H](CO)N1C[C@H](C)[C@H](CN(C)C(=O)Nc2ccc3c(c2)OCO3)Oc2ccc(NS(C)(=O)=O)cc2CC1=O	ROS inducer 122.7
COc1cc(O)c(C(=O)c2c(C)cc(O)cc2OC)c(O)c1	none
COCCOC(=O)N1C(=O)[C@@]2(c3cc(C#CCNC(N)=O)ccc31)[C@H](c1ccccc1OCCO)N1[C@H](c3ccccc3)[C@H](c3ccccc3)OC(=O)[C@H]1[C@@H]2C(N)=O	none (no result: PD-1 reversal)
COC(=O)c1ccc(Oc2nc(Nc3ccccc3F)nc(N3CCCCC3C)n2)cc1 (stereo not drawn)	none (no result: YB-1 expr inh, PD-1 reversal)
C[C@H](CO)N1C[C@H](C)[C@H](CN(C)C(=O)Nc2ccc3c(c2)OCO3)Oc2ccc(NS(=O)(=O)c3ccccc3)cc2CC1=O	none
C[C@@H]1CN([C@H](C)CO)C(=O)c2cc(NC(=O)Cc3cn(C)c4ccccc34)ccc2O[C@H]1CN(C)Cc1ccc(-c2ccccc2)cc1	none
COCCOC(=O)N1C(=O)[C@@]2(c3cc(C#Cc4ccc(OC)cc4)ccc31)[C@H](c1ccccc1OCCO)N1[C@H](c3ccccc3)[C@H](c3ccccc3)OC(=O)[C@H]1[C@@H]2C(=O)NC[C@H](O)c1ccccc1	none (no result: PD-1 reversal)
C[C@@H]1CN([C@@H](C)CO)C(=O)Cc2cc(NC(=O)Cc3cn(C)c4ccccc34)ccc2O[C@@H]1CN(C)Cc1ccc(Oc2ccccc2)cc1	ROS inducer 122.2
C=CCc1c(C)c(C#N)c2nc3ccccc3n2c1NCCc1ccc(OC)c(OC)c1	ROS inducer 133.0 (no result: YB-1 expr inh, PD-1 reversal)
C=CC(C)(C)[C@@]12C[C@H]3C(=O)Nc4ccccc4C(=O)N3[C@@H]1Nc1ccccc12	none
CCOc1ccc(NC(=O)CC(C)Cc2cc(C)cc(C)c2)cc1 (stereo not drawn)	none (no result: YB-1 expr inh, PD-1 reversal)
O=C1NCCN1CCN(CC(O)c1ccccc1)CC(O)c1ccccc1 (stereo not drawn)	none (no result: YB-1 expr inh, PD-1 reversal)
C[C@H]1CN([C@@H](C)CO)C(=O)Cc2cc(NC(=O)Cc3ccccc3)ccc2O[C@@H]1CN(C)CC1CCCCC1	ROS inducer 107.8
CC1CCc2sc(NC(=O)C(Cc3ccccc3)Cc3ccccc3)c(C#N)c2C1 (stereo not drawn)	none
CC(C)NC(=O)Nc1ccc2c(c1)CC(=O)N([C@@H](C)CO)C[C@@H](C)[C@@H](CN(C)C(=O)Nc1ccc3c(c1)OCO3)O2	ROS inducer 111.1
O=C1/C(=C/c2ccc3ccccc3c2)COc2ccccc21	ROS inducer 102.7
Cc1cc(/C=C(/C#N)S(C)(=O)=O)c2c(C)ccc(C(C)C)cc1-2	ROS inducer 85.4 (no result: YB-1 expr inh, PD-1 reversal)
CC(C)NC(=O)c1ccc2c(=O)n(Cc3ccco3)c(=S)[nH]c2c1	none (no result: YB-1 expr inh, PD-1 reversal)
CC(C(=O)N1CCc2ccccc21)N1C(=O)c2ccccc2C1=O (stereo not drawn)	none (no result: YB-1 expr inh, PD-1 reversal)
O=C(Nc1cc2c(ccc3ccccc32)oc1=O)c1ccccc1	YB-1 expr inh 3.29
CCNC(=S)Nc1sc2c(c1C#N)CCC(C)C2 (stereo not drawn)	ROS inducer 166.9
CCN(C(=O)Cn1c(=O)oc2cc(S(=O)(=O)N3CCCC3)ccc21)c1ccccc1	none (no result: YB-1 expr inh, PD-1 reversal)
FC(F)(F)C1CCN(c2ncccc2NC(=S)Nc2ccc(Cl)cc2)CC1	none
C[C@H]1CN([C@@H](C)CO)C(=O)Cc2cc(NC(=O)Cc3cn(C)c4ccccc34)ccc2O[C@H]1CN(C)Cc1ccc(Oc2ccccc2)cc1	none
COCCOC(=O)N1C(=O)[C@@]2(c3cc(C#CC4=CCCCC4)ccc31)[C@H](c1ccccc1OCCO)N1[C@H](c3ccccc3)[C@H](c3ccccc3)OC(=O)[C@H]1[C@@H]2C(N)=O	ROS inducer 84.2 (no result: PD-1 reversal)
C[C@H]1CN([C@@H](C)CO)C(=O)Cc2cc(NC(=O)Cc3cn(C)c4ccccc34)ccc2O[C@H]1CN(C)Cc1ccc(C(=O)Nc2ccccc2N)cc1	none
Cc1ccc(C)c(NS(=O)(=O)c2ccccc2)c1	none
CC(C)(C)c1ccc(OCC(N)=NC(=O)c2ccc(OC(F)(F)F)cc2)cc1	none
CCCCc1c(C)c(C#N)c2nc3ccccc3n2c1NCCN1CCOCC1	ROS inducer 95.7 (no result: YB-1 expr inh, PD-1 reversal)
CC(C)CNS(=O)(=O)c1ccc(F)cc1	none (no result: YB-1 expr inh, PD-1 reversal)
CCn1cc(C(C)NC(=S)Nc2cccc([N+](=O)[O-])c2)c(C)n1 (stereo not drawn)	none (no result: YB-1 expr inh, ROS inducer)
CC1(O)N(CCc2ccccc2)C(=O)OC12CCCCC2 (stereo not drawn)	none (no result: YB-1 expr inh, PD-1 reversal)
CC(=O)Nc1cc2c(ccc3ccccc32)oc1=O	none (no result: YB-1 expr inh, PD-1 reversal)
Cc1ccc(C)c(NC(=O)CSc2nnc(-c3ccncc3)n2-c2ccc(F)cc2)c1	none (no result: YB-1 expr inh)
C[C@@H]1CN([C@@H](C)CO)C(=O)c2cc(N(C)C)ccc2O[C@@H]1CN(C)Cc1ccc(-c2ccccc2)cc1	none
COC(=O)C1=C(N)Oc2cc(C)n(Cc3ccccc3)c(=O)c2C1c1ccncc1 (stereo not drawn)	none
